Screens (PubChem BioAssay)
SENP7 inh: inhibitors of human SENP7 protease; Q9BQF6; recombinant SENP7, Z-RLRGG-aminoluciferin luminescence, 40 min; inhibition, % at 5 µM; hit rate 1.5% among 330,000;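 active means inhibition above about 50% at the single test dose, limit read from the data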;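 further: plate controls were DMSO with enzyme for no effect and no enzyme buffer wells for full effect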
Target sequence (Q9BQF6 706-1050 limits assumed): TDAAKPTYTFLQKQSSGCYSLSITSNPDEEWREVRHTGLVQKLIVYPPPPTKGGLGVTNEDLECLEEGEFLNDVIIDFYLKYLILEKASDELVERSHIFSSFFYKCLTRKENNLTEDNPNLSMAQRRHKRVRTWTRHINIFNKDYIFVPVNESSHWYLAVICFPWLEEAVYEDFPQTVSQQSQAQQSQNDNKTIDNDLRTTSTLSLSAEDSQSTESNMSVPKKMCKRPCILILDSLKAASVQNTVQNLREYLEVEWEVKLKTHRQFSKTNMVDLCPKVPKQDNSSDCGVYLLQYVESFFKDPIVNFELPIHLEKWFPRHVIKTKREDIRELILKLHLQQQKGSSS
Platelet DG rel: platelet dense granule release activity | human platelet-rich plasma, SFLLRN dense granule ATP release, luminescence | hit rate 0.22% among 300,000 | inhibition, %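 (compounds screened at 7.5 µM in platelet-rich plasma)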;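 active means mean replicate score, as percent of positive control, at or above 50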
SENP6 inh: inhibitors of human SENP6 protease | Q9GZR1 | Recombinant SENP6 catalytic domain, aminoluciferin luminescence | inhibition, % at 10 µM | hit rate 1.8% among 330,000;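 active means inhibition above about 50% at the single tested dose, limit read from the data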;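 further: plate controls were DMSO wells with enzyme for no effect and DMSO wells lacking enzyme for full effect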
SENP8 block-1: inhibitors of human SENP8 protease. purified SENP8, Z-RLRGG-aminoluciferin cleavage, luminescence. AID 2540. Q96LD8. inhibition, % at 10 µM. hit rate 1.2% among 330,000; in the data active means inhibition above about 50%
Target sequence (Q96LD8 whole entry, looked up): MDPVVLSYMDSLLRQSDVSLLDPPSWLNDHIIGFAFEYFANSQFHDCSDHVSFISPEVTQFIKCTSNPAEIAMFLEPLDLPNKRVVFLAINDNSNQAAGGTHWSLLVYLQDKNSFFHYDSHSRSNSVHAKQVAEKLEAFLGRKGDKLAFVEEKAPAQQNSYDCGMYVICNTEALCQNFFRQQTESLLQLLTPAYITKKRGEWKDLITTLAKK
SENP8 block-2: SENP8 (human) protease inhibition; Q96LD8; recombinant SENP8, Nedd8 substrate fluorescence; inhibition, % at 20 µM; hit rate 0.64% among 360,000; AID 602440; in the data active means inhibition mostly above about 40%, no sharp cut-off; inactive means mostly below about 27%
SENP8 confirm: human SENP8 inhibition, confirmed; shares compounds with SENP7 inh; Recombinant SENP8, Z-RLRGG-aminoluciferin luminescence, 60 min; inhibition, % at 12.5 µM; hit rate 40% among 6,200;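 active means mean inhibition across replicates above about 50%, limit read from the data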
SENP6 conf: human SENP6 inhibition, confirmed; inhibition, % at 12.5 µM; AID 488915; shares compounds with SENP7 inh; hit rate 58% among 6,200; recombinant SENP6, Z-RLRGG-aminoluciferin luminescence
SENP7 conf: confirmation of human SENP7 protease inhibitors; shares compounds with SENP7 inh; recombinant SENP7, Z-RLRGG-aminoluciferin luminescence, 40 min; inhibition, % at 12.5 µM; hit rate 69% among 6,200
Casp3 select: selectivity test for SENP inhibitors: human caspase-3 inhibition. shares compounds with SENP7 inh. purified caspase-3, Z-DEVD-aminoluciferin luminescence, 60 min. inhibition, % at 12.5 µM. hit rate 60% among 6,200. AID 488918;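 active means mean inhibition above about 50%, limit read from the data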;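 further: plate controls were enzyme with DMSO for no effect and wells without caspase-3 for full effect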
Luc interf: luminescence interference (SENP counter-screen); shares compounds with SENP7 inh; Pre-incubated SENP8/Z-RLRGG-aminoluciferin, luciferase luminescence interference; inhibition, % at 12.5 µM; hit rate 39% among 6,200;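 active means mean inhibition above about 50% when retested at one dose, limit read from the data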;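 further: plate controls were DMSO wells with completed reaction for no effect and substrate without enzyme for full effect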
Active calls of the source: *; · = no result shown. Hits are enriched below; roughly 2.4% of the tested compounds scored in any of these assays.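 How the source made its calls, unless noted: active means mean inhibition above about 50% in the one-dose retest (limit read from the data); inactive means the rest.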

SMILES	SENP7 inh	Platelet DG rel	SENP6 inh	SENP8 block-1	SENP8 block-2	SENP8 confirm	SENP6 conf	SENP7 conf	Casp3 select	Luc interf
O=C(COC(=O)c1cc(=O)c2ccccc2o1)NCc1ccc(Cl)cc1	·	·	·	·	7	·	·	·	·	·
Cc1nnc2sc(-c3cccc(F)c3)nn2c1=O	1	2	47	70*	16	50*	63*	21	58*	-8
CCc1ccccc1NC(=O)Nc1cccc(F)c1	44	-7	36	13	21	·	·	·	·	·
Cc1ccccc1-c1nnc(SCc2ccc(F)cc2)o1	-9	-1	-14	-21	0	·	·	·	·	·
COc1cc(/C=C/[N+](=O)[O-])ccc1OCc1cccc(C(=O)O)c1	24	0	51*	25	·	57*	32	49	16	64*
Cc1ccc(S(=O)(=O)N(C)C)cc1NC(=S)N1CCc2ccccc21	-6	11	-15	-11	15	·	·	·	·	·
Clc1ccccc1CONc1ncnc2nonc12	36	3	62*	34	21	39	33	71*	53*	61*
O=C(c1ccccc1)c1cc2ccccc2oc1=O	6	-3	16	0	23	·	·	·	·	·
COc1ccccc1N1CCN(C2=Nc3cccc4cccc2c34)CC1	-2	-4	2	-1	28	·	·	·	·	·
COc1cc2sc3ccc(C#CC4(O)CCCCC4)cc3c(=O)c2cc1OC	99*	56*	98*	94*	-473	66*	70*	91*	81*	24
Cc1cccc(NC(=O)c2cc3ccccc3o2)c1	94*	2	94*	87*	10	8	94*	101*	91*	92*
O=C(Nc1nc2c(F)c(F)c(F)cc2s1)c1ccco1	38	-9	68*	53*	-99	49	48	78*	52*	21
Cc1ccc(C(=O)OCC(=O)Nc2ccccc2Cl)c(O)c1	66*	-12	17	-18	5	12	12	5	9	6
O=C(NC(=Nc1nc2ccccc2o1)NC(=O)c1ccccc1)c1ccccc1	-2	3	-2	-2	-351	·	·	·	·	·
CC(=O)Nc1ccc(NC(=O)Nc2ccccc2C)cc1	16	22	15	-2	27	·	·	·	·	·
COCC(C)n1c(SCc2ccc(C(=O)OC)cc2)nc2ccccc2c1=O (configuration not stated)	6	4	-9	6	7	·	·	·	·	·
O=C(Nc1ncccc1O)c1cc2ccccc2o1	68*	27	67*	31	-31	63*	63*	85*	87*	68*
O=C(OCc1ccc(Cl)c(Cl)c1)c1ccccn1	69*	-1	80*	51*	8	71*	69*	90*	71*	73*
CCOC(=O)c1ccc(-c2ccc3c(c2)CCC3)nc1C	70*	12	60*	53*	21	57*	57*	80*	49	43
Cc1cccn2cc(-c3ccc(Cl)cc3)nc12	91*	6	95*	89*	-290	95*	96*	101*	92*	54*
COC(=O)[C@@]12C[C@@H](CC(=O)NCc3ccc(OC)c(OC)c3)C(=O)N(Cc3cccc4ccccc34)C1=CCC(C)(C)C2	·	·	·	·	10	·	·	·	·	·
CN(CCC1CCOCC1)C(=O)C1CCC(=O)N(CCc2cccc(F)c2)C1 (configuration not stated)	9	5	6	-3	14	·	·	·	·	·
CCCCOc1ccc(-c2ncc(C(=O)O)c(C)n2)cc1	88*	-15	86*	80*	21	88*	87*	98*	48	64*
O=C1CC[C@@H]2C[C@@]3(C[C@@H]4CCN1[C@H]24)Nc1cc([N+](=O)[O-])ccc1NC3=NCc1ccccc1	·	·	·	·	31	·	·	·	·	·
O=C(O)c1ccc2nc(CO)[nH]c2c1	9	-2	0	4	5	·	·	·	·	·
SMILES	SENP7 inh	Platelet DG rel	SENP6 inh	SENP8 block-1	SENP8 block-2	SENP8 confirm	SENP6 conf	SENP7 conf	Casp3 select	Luc interf
CC(=O)Nc1cccc(-c2cc(N3CCN(CCO)CC3)n3nccc3n2)c1	·	·	·	·	-405	·	·	·	·	·
O=C(Nc1ccc2oc(-c3ccccc3)nc2c1)C1CCCO1 (configuration not stated)	35	8	43	31	-427	·	·	·	·	·
Nc1nc(Nc2ccc(Cl)cc2)nc(NCCO)c1[N+](=O)[O-]	0	-14	-29	-4	24	·	·	·	·	·
O=C(Nc1ccc2c(c1)OCCO2)Nc1ccc2c(c1)OCO2	72*	10	71*	53*	4	65*	64*	86*	72*	9
Cc1cc(C)cc(N(CC(=O)Nc2ccc(Br)cc2)S(=O)(=O)c2c(C)[nH]c(=O)[nH]c2=O)c1	-9	3	-8	-4	8	·	·	·	·	·
Cc1csc(NC(=O)c2cc3c(s2)CCC3)n1	87*	23	90*	82*	-78	89*	88*	99*	89*	91*
Cn1c(-c2ccccc2)cc2onc(-c3ccccc3)c2c1=O	95*	·	95*	95*	15	34	38	55*	29	4
Cc1ccccc1OCCN(C#N)c1nc(N(C)C)nc(N(C)C)n1	-7	-2	0	2	0	·	·	·	·	·
Cc1oc2c(C)c3oc(=O)c(CCC(=O)O)c(C)c3cc2c1-c1ccccc1	-9	-9	1	-5	-276	·	·	·	·	·
Cc1c(NC(=O)c2cc3c(s2)CCCC3)c(=O)n(-c2ccccc2)n1C	2	1	17	61*	10	11	9	8	4	4
COc1ccc(N=Cc2c(O)c3ccccc3oc2=O)cc1	90*	3	91*	33	-110	70*	74*	84*	66*	49
COc1nsnc1NS(=O)(=O)c1ccc(NC(=S)NC(=O)c2cccnc2)cc1	30	1	54*	24	16	55*	51*	82*	84*	55*
O=C(COC(=O)Cc1ccccc1)NCc1ccc2c(c1)OCO2	-8	·	2	-5	21	·	·	·	·	·
CN(C)c1ccc(N=Nc2cccc(F)c2)cc1	95*	-41	94*	87*	31	6	73*	56*	59*	64*
COc1ccc(C(=O)Nc2cc(Cl)ccc2OC(=O)c2ccc(OC)cc2)cc1	55*	2	57*	33	4	11	12	35	54*	16
CC(C)CC(=O)N1CCN(Cc2ccccc2[N+](=O)[O-])CC1	0	-5	-6	-3	-1	·	·	·	·	·
O=C(Nc1ccc(F)cc1)c1oc2ccccc2c1NC(=O)C1CC1	14	-22	4	-5	-46	·	·	·	·	·
